Results as given in PubChem BioAssay (EPA / NIEHS).
Active and inactive are the calls of the source. The calls were made as follows: active = hit-call score of the fitted dose curve at least 0.9, where 1 is the maximum; inactive = score below 0.9.

How the values were obtained:
Details in all cases: mRNA level, 48 h; actives raise or lower the signal
[1] = read-out: Cytochrome P450 (CYP24A1), CYP24A1 (gene 1591); test: LTEA_HepaRG_CYP24A1: Life Technologies and Expression Analysis (LTEA) Assay for Cytochrome P450 (CYP24A1) using HepaRG (AID 2283478)
In short: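 qRT-PCR read-out: CYP24A1 transcript levels normalized to three housekeeping genes, bidirectional curve fits against 0.5% DMSO baseline. Human HepaRG cells treated 48 h with chemicals at eight concentrations from 100 uM in half-log steps.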

[2] = read-out: Cytochrome P450 (CYP1A2), CYP1A2 (gene 1544); test: LTEA_HepaRG_CYP1A2: Life Technologies and Expression Analysis (LTEA) Assay for Cytochrome P450 (CYP1A2) using HepaRG (AID 2283479)
In short: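 HepaRG, 48 h exposure, top 100 uM, half-log 8-pt, 0.5% DMSO vehicle, duplicates. Readout: TaqMan qRT-PCR of CYP1A2 mRNA, housekeeping-normalized (ACTB/GAPDH/POLR2A). Gain/loss fit relative to DMSO baseline.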

[3] = read-out: cysteine-aspartic acid protease (CASP8), CASP8 (gene 841); test: LTEA_HepaRG_CASP8: Life Technologies and Expression Analysis (LTEA) Assay for cysteine-aspartic acid protease (CASP8) using HepaRG (AID 2283480)
In short: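 qRT-PCR readout of CASP8 mRNA, normalized to three housekeeping genes, after 48 h chemical exposure of HepaRG cells; 8-point half-log series, top 100 uM, 0.5% DMSO vehicle. Bidirectional curve fitting against DMSO baseline.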

[4] = read-out: Cytochrome P450 2C19 (Homo sapiens) (UniProt P33261); test: LTEA_HepaRG_CYP2C19: Life Technologies and Expression Analysis (LTEA) Assay for CYP2C19 using HepaRG (AID 2283482)
In short: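 HepaRG, 48 h chemical exposure, 8-pt half-log series from 100 uM in 0.5% DMSO, duplicates. Readout: CYP2C19 mRNA by TaqMan qRT-PCR, housekeeping-normalized. Bidirectional fit vs DMSO baseline; phenobarbital 1mM as induction control.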

[5] = read-out: CYP2C8 (gene 1558); test: LTEA_HepaRG_CYP2C8: Life Technologies and Expression Analysis (LTEA) Assay for CYP2C8 using HepaRG (AID 2283483)
In short: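 HepaRG (human liver line), 48 h chemical exposure, 8-pt half-log series from 100 uM, 0.5% DMSO vehicle. Readout: CYP2C8 transcript by qRT-PCR, housekeeping-normalized. Bidirectional fit vs DMSO baseline.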

[6] = read-out: CYP2C9 (gene 1559); test: LTEA_HepaRG_CYP2C9: Life Technologies and Expression Analysis (LTEA) Assay for CYP2C9 using HepaRG (AID 2283484)
In short: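 HepaRG, 48 h dosing, 8-pt half-log series, top 100 uM, 0.5% DMSO vehicle. Read-out: CYP2C9 transcript by TaqMan qRT-PCR, housekeeping-normalized (ACTB/GAPDH/POLR2A). Gain or loss fitted vs DMSO baseline.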

[7] = read-out: CYP2E1 (gene 1571); test: LTEA_HepaRG_CYP2E1: Life Technologies and Expression Analysis (LTEA) Assay for CYP2E1 using HepaRG (AID 2283485)
In short: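 CYP2E1 transcript was measured by TaqMan qRT-PCR in human HepaRG cultures after 48 h chemical exposure (top 100 uM, half-log steps, 0.5% DMSO vehicle). Housekeeping-gene normalization; gain or loss fitted relative to DMSO baseline.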

[8] = read-out: CYP4A11 (gene 1579); test: LTEA_HepaRG_CYP4A11: Life Technologies and Expression Analysis (LTEA) Assay for CYP4A11 using HepaRG (AID 2283486)
In short: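 CYP4A11 transcript levels were quantified by TaqMan qRT-PCR after HepaRG human liver cells were treated for 48 hours with test chemicals (top 100 uM, half-log dilutions, 0.5% DMSO). Gain or loss of signal was fitted relative to DMSO.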

[9] = read-out: Cytochrome P450 3A4 (Homo sapiens) (UniProt P08684); test: LTEA_HepaRG_CYP3A4: Life Technologies and Expression Analysis (LTEA) Assay for CYP3A4 using HepaRG (AID 2283487)
In short: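 Differentiated HepaRG cells, plated 48 h, then dosed 48 h in serum-free induction medium with 0.5% DMSO, 8 half-log concentrations up to 100 uM, duplicate. CYP3A4 mRNA by qRT-PCR, normalized to ACTB/GAPDH/POLR2A; bidirectional fit versus DMSO.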

[10] = read-out: DNA damage-inducible transcript 3 (DDIT3), DDIT3 (gene 1649); test: LTEA_HepaRG_DDIT3: Life Technologies and Expression Analysis (LTEA) Assay for DNA damage-inducible transcript 3 (DDIT3) using HepaRG (AID 2283488)
In short: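 qRT-PCR readout (Fluidigm TaqMan), housekeeping-normalized to ACTB, GAPDH, POLR2A. HepaRG cells, 48 h exposure, 8-point half-log series from 100 uM in 0.5% DMSO, duplicates. Gain or loss of signal fitted against DMSO baseline.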

[11] = read-out: Pro-epidermal growth factor (Homo sapiens) (UniProt P01133); test: LTEA_HepaRG_EGF: Life Technologies and Expression Analysis (LTEA) Assay for Epidermal growth factor (EGF) using HepaRG (AID 2283489)
In short: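 qRT-PCR readout of EGF transcript after 48 h chemical exposure of HepaRG cells; eight concentrations from 100 uM down in half-log steps, duplicate wells, 0.5% DMSO vehicle. Bidirectional curve fitting against DMSO baseline.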

[12] = read-out: Early growth response protein 1 (EGR1) transcription factor, EGR1 (gene 1958); test: LTEA_HepaRG_EGR1: Life Technologies and Expression Analysis (LTEA) Assay for Early growth response protein 1 (EGR1) transcription factor using HepaRG (AID 2283490)
In short: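 HepaRG, 48 h exposure, 8-pt half-log series from 100 uM, 0.5% DMSO vehicle; EGR1 transcript by TaqMan qRT-PCR (Fluidigm array), housekeeping-normalized; bidirectional fit relative to DMSO baseline.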

[13] = read-out: Ezrin (EZR), EZR (gene 7430); test: LTEA_HepaRG_EZR: Life Technologies and Expression Analysis (LTEA) Assay for Ezrin (EZR) using HepaRG (AID 2283491)
In short: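 EZR transcript levels came from Fluidigm qRT-PCR and were normalized to three housekeeping genes after 48 h chemical exposure of HepaRG cells. Dosing used an 8-point half-log series with a 100 uM top concentration in 0.5% DMSO, tested in duplicate; both directions were fitted versus vehicle.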

[14] = read-out: Cytochrome P450 3A7 (Homo sapiens) (UniProt P24462); test: LTEA_HepaRG_CYP3A7: Life Technologies and Expression Analysis (LTEA) Assay for CYP3A7 using HepaRG (AID 2283492)
In short: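 CYP3A7 transcript levels were read by TaqMan qRT-PCR on Fluidigm arrays after 48 h chemical exposure of human HepaRG cells, with housekeeping-gene normalisation. Eight half-log concentrations up to 100 uM in 0.5% DMSO were tested in duplicate.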

[15] = read-out: CYP3A5 (gene 1577); test: LTEA_HepaRG_CYP3A5: Life Technologies and Expression Analysis (LTEA) Assay for CYP3A5 using HepaRG (AID 2283493)
In short: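 qRT-PCR read-out: CYP3A5 transcript in HepaRG lysates, housekeeping-normalized (ACTB/GAPDH/POLR2A), fitted bidirectionally against 0.5% DMSO baseline. Exposure 48 h, eight half-log concentrations up to 100 uM, duplicates.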

[16] = read-out: Cytochrome P450 4A22 (Homo sapiens) (UniProt Q5TCH4); test: LTEA_HepaRG_CYP4A22: Life Technologies and Expression Analysis (LTEA) Assay for Cytochrome P450 4A22 (CYP4A22) using HepaRG (AID 2283495)
In short: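 HepaRG, 48 h post-plating -> serum-free induction medium; dosed 48 h, duplicate, 8 conc. (100 uM top, half-log), 0.5% DMSO. Readout: CYP4A22 mRNA by qRT-PCR, ACTB/GAPDH/POLR2A normalization; gain/loss fit relative to DMSO.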

[17] = read-out: Glutathione S-Transferase (GSTA2), GSTA2 (gene 2939); test: LTEA_HepaRG_GSTA2: Life Technologies and Expression Analysis (LTEA) Assay for Glutathione S-Transferase (GSTA2) using HepaRG (AID 2283497)
In short: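 qRT-PCR readout of GSTA2 transcript, normalized to three housekeeping genes, fitted bidirectionally against 0.5% DMSO baseline. Differentiated HepaRG cells received compound for 48 h at 8 concentrations (top 100 uM, half-log steps).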

[18] = read-out: Cytochrome P450 (CYP2B6), CYP2B6 (gene 1555); test: LTEA_HepaRG_CYP2B6: Life Technologies and Expression Analysis (LTEA) Assay for Cytochrome P450 (CYP2B6) using HepaRG (AID 2283481)
In short: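 Read-out is CYP2B6 mRNA by TaqMan qRT-PCR, normalized to three housekeeping genes and fitted bidirectionally against 0.5% DMSO baseline. Human HepaRG cells received test chemicals for 48 h, top concentration 100 uM, half-log dilutions.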

[19] = read-out: Fatty Acid-Binding Protein 1 (FABP1), FABP1 (gene 2168); test: LTEA_HepaRG_FABP1: Life Technologies and Expression Analysis (LTEA) Assay for Fatty Acid-Binding Protein 1 (FABP1) using HepaRG (AID 2283494)
In short: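 qRT-PCR readout of FABP1 transcript (normalized to three housekeeping genes) after 48 h chemical exposure of HepaRG cells; eight concentrations, half-log steps, max 100 uM, 0.5% DMSO vehicle; gain or loss fitted relative to DMSO baseline.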

[20] = read-out: Cytochrome P450 7A1 (Homo sapiens) (UniProt P22680); test: LTEA_HepaRG_CYP7A1: Life Technologies and Expression Analysis (LTEA) Assay for Cytochrome P450 7A1 (CYP7A1) using HepaRG (AID 2283496)
In short: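 Using 0.5% DMSO as vehicle and baseline, chemicals were tested in duplicate over an 8-point range from 100 uM on HepaRG cells for 48 h; qRT-PCR signals were normalised to ACTB, GAPDH and POLR2A.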

Measured: AC50

Cytochrome P450 3A7 (Homo sapiens), sequence (P24462 whole entry, looked up): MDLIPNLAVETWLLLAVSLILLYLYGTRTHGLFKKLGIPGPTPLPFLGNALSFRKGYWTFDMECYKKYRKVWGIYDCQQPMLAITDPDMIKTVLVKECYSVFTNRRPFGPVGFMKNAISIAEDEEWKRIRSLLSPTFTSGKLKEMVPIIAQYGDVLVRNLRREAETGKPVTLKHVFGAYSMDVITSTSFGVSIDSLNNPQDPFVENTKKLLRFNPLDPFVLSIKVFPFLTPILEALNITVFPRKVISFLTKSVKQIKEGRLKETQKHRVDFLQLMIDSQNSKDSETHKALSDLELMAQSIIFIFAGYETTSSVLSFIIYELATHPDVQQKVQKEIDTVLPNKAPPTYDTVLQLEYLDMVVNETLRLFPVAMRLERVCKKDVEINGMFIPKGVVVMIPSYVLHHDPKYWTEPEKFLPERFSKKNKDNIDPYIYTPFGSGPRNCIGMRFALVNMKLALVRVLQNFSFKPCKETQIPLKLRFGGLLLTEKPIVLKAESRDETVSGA
Cytochrome P450 2C19 (Homo sapiens), sequence (P33261 whole entry, looked up): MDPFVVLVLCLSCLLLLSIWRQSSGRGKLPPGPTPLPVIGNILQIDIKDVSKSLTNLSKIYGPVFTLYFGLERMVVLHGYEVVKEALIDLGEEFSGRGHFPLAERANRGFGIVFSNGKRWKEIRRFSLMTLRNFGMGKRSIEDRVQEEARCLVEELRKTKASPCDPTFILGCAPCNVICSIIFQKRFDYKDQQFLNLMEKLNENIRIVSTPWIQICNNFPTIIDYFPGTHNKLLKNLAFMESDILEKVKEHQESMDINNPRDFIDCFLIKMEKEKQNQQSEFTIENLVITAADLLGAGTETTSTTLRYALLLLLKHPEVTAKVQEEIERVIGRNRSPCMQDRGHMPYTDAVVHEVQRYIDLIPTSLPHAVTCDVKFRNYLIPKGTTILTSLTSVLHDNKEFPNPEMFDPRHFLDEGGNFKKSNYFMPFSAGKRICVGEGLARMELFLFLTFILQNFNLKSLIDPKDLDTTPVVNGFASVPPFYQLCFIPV
Cytochrome P450 3A4 (Homo sapiens), sequence (P08684 whole entry, looked up): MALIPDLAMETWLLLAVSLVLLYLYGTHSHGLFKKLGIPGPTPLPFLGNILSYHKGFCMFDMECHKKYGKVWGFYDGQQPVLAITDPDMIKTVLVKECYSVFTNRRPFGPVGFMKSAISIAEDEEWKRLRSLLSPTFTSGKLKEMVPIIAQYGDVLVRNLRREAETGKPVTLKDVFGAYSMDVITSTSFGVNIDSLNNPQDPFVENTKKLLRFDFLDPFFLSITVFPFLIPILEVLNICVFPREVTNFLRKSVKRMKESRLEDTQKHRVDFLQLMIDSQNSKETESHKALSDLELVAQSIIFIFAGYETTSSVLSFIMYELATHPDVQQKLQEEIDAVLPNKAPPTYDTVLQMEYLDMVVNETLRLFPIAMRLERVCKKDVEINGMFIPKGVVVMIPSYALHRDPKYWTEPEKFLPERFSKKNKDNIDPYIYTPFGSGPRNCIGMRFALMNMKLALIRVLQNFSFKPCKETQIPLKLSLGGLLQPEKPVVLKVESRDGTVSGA

CCc1nn(C2CCCCC2)c2cc(C3(C#N)CCC(C(=O)O)CC3)ccc12 (stereo not drawn)
active: [2] 91 µM | [4] 63.3 µM | [5] 79.8 µM | [6] 63.4 µM | [7] 60.6 µM | [8] 50.6 µM | [9] 82.2 µM | [10] 77.5 µM | [11] 50 µM | [12] 12.1 µM | [13] 0.313 µM | [14] 87.8 µM | [16] 56.7 µM | [17] 77.1 µM
inactive: [1] | [3] | [15]

O=C(OCCOCCOC(=O)c1ccccc1)c1ccccc1
active: [2] 68.9 µM
inactive: [1] | [3] | [18] | [4] | [5] | [6] | [7] | [8] | [9] | [11] | [13] | [14] | [15] | [19] | [16] | [17]

CC[C@H](C)[C@@H](C(=O)O)n1sc2ccccc2c1=O
active: [2] 50 µM | [18] 10.1 µM
inactive: [1] | [3] | [4] | [5] | [6] | [7] | [8] | [9] | [11] | [13] | [14] | [15] | [19] | [16] | [20] | [17]

C#C[C@]1(O)CC[C@H]2[C@@H]3CCC4=CC(=O)CC[C@@H]4[C@H]3CC[C@@]21C
active: [4] 9.92 µM | [5] 6.29 µM | [7] 0.124 µM | [8] 0.0465 µM | [11] 22.9 µM | [17] 6.05 µM
inactive: [1] | [2] | [3] | [10] | [13] | [19] | [16]

Cc1oc(-c2ccccc2)nc1CCOc1ccc(C[C@H](Nc2ccccc2C(=O)c2ccccc2)C(=O)O)cc1
active: [2] 27.2 µM | [3] 32.1 µM | [4] 23.3 µM | [5] 25.2 µM | [6] 22.5 µM | [7] 17.1 µM | [8] 28.1 µM | [9] 12.7 µM | [10] 14.1 µM | [11] 24.9 µM | [13] 70 µM | [14] 25.7 µM | [15] 30.5 µM | [16] 0.189 µM | [17] 23.4 µM
inactive: [1]

CC[C@H](c1ccc(O)cc1)[C@@H](CC)c1ccc(O)cc1
active: [1] 83.4 µM | [4] 80.3 µM | [7] 87.9 µM | [8] 76.7 µM | [12] 78.7 µM | [13] 88.4 µM | [15] 70.3 µM | [20] 78.8 µM | [17] 87.3 µM
inactive: [2] | [3] | [5] | [6] | [10] | [11] | [14] | [16]

Oc1cc2ccccc2c2ccccc12
inactive: [1] | [3] | [4] | [5] | [6] | [7] | [8] | [9] | [11] | [13] | [14] | [15] | [16] | [17]
active: [2] 22.4 µM
